Source: article PMC7819943, “Rice protein-binding microarrays: a tool to detect cis-acting elements near promoter regions in rice”
In all, about 68,000 sequences were measured (“fluorescence intensity (a.u.)”: median about 9,100, highest 2% from about 16,000 on). For the sample, the highest values were picked, then their nearest neighbours and some sequences at random.

Each sequence was assayed against OsWRKY34 (Oryza sativa, UniProt Q0JBA9 1-250) (assay: protein-binding microarray (RPBM); PBS, 2% BSA, 51.3 ng/ul salmon testes DNA, 50 uM zinc acetate, 200 nM TF, 25 C, 1 h; high values mean tight binding). Settings: protein: recombinant; tags: N-terminal polyhistidine and DsRed monomer fusion (pET32a); label: CyDye5-dUTP incorporated in the synthesized complementary strand; 3' TTTTT single-stranded linker to array surface; dsDNA, one strand shown.
Outline: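 Binding signal is defined as the fluorescence intensity of each feature in arbitrary units, read on an Axon 4000B scanner. Transcription factors with N-terminal polyhistidine and DsRed fusions came from E. coli BL21-CodonPlus and were purified on Ni–NTA. They were incubated at 200 nM for 1 h at 25 °C on a custom Agilent array that had been made double-stranded with Cy5-dUTP, with 50 µM zinc acetate present, and the array was washed.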

Chain of OsWRKY34 (Q0JBA9 entry or part of it): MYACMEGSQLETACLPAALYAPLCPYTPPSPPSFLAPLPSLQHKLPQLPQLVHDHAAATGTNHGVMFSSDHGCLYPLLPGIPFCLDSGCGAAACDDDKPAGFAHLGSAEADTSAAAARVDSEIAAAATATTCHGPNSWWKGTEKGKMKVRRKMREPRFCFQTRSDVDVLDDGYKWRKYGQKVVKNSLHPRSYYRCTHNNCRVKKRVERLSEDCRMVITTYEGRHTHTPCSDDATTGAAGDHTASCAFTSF

Row | Sequence | binding signal
1 | TATGCTTCATCTGTTCTTCTACATTGTTATCTACTATCTGCGGAGTCACCTAGTGCAG | 10100 fluorescence intensity (a.u.)
2 | GCCATTATATCTGCAGTTCTTTTCTGTGCTAAAATTTTAGCGGAGTCACCTAGTGCAG | 17100 fluorescence intensity (a.u.)
3 | CGAATGGTCAAACATGTAGAAAAAAGTCAACGGTGTCATCCGGAGTCACCTAGTGCAG | 16900 fluorescence intensity (a.u.)
4 | TTATACTCCCTCCGTTTCGAAATGTTTGACGCCGTTGACTCGGAGTCACCTAGTGCAG | 11400 fluorescence intensity (a.u.)
5 | CCCTATCGAACGACCACCGAAACCATCATCATTCATCACCCGGAGTCACCTAGTGCAG | 9470 fluorescence intensity (a.u.)
6 | CGTCTCCGCCGCTGCTTGAATCTGCCGCCACCATCACCGCCGGAGTCACCTAGTGCAG | 8910 fluorescence intensity (a.u.)
7 | CCTCGACCGTCCCCAACCGACGACCCCGTGGTCACGCTCCCGGAGTCACCTAGTGCAG | 10900 fluorescence intensity (a.u.)
8 | AAAGTTGGGGTCAGGTGGTTTTGGTTCTGTGTTCAAGGGACGGAGTCACCTAGTGCAG | 11500 fluorescence intensity (a.u.)
9 | GGAGAGGAGTGAGGAGGGATTGTGAGGTGGGGTCGGGGTGCGGAGTCACCTAGTGCAG | 9030 fluorescence intensity (a.u.)
10 | CGGCGGCGGCGACCGCGGGTAGGGTGGGTGGCGCGGGCCGCGGAGTCACCTAGTGCAG | 9330 fluorescence intensity (a.u.)
11 | GATAGGGTTAGCAGGGTGGGAAAATATATTTATTATAGTTCGGAGTCACCTAGTGCAG | 18700 fluorescence intensity (a.u.)
12 | GTCCGCTTCCATTGGGAGCGCGGCTACTGGCTGGGTTTACCGGAGTCACCTAGTGCAG | 8770 fluorescence intensity (a.u.)
13 | TAACAGTTGACACAGGGAGCGGAGGGGCAGCTTGGTCATTCGGAGTCACCTAGTGCAG | 8420 fluorescence intensity (a.u.)
14 | ATTAACAGCCTAGCTAGCTAGTGATCAGTGTTGACCGTTGCGGAGTCACCTAGTGCAG | 8200 fluorescence intensity (a.u.)
15 | ACTTCTACCTTTCGTTTTTCCACGCGCATATGCTTTTTGACGGAGTCACCTAGTGCAG | 20300 fluorescence intensity (a.u.)
16 | ACATACCTCGTGCGGCCAGTCGCCTGTTACAAACTCCATTCGGAGTCACCTAGTGCAG | 8270 fluorescence intensity (a.u.)
17 | ATGAGTGATTGATTTCTTGTTTATAGGAGTGGGTTGTTCACGGAGTCACCTAGTGCAG | 11200 fluorescence intensity (a.u.)
18 | TGTGCAGTTTTGCTGTTTATGACTAGTTTACCTGTTGTCTCGGAGTCACCTAGTGCAG | 10800 fluorescence intensity (a.u.)
19 | CTCCAGCCGATATACATGCAGCCGCTGTCATCTTTTGTTCCGGAGTCACCTAGTGCAG | 9100 fluorescence intensity (a.u.)
20 | CATTGTGCGCTCTGGAGAGGCTCCAAACCACCATTGTTCGCGGAGTCACCTAGTGCAG | 8090 fluorescence intensity (a.u.)
21 | TTTGTGGGTGGTTTTGGGCTAAAGATTCCGTTTCTTTCGACGGAGTCACCTAGTGCAG | 9250 fluorescence intensity (a.u.)
22 | GAGATGTGTCCATATTTGTAGTATTGGGTGGTATCTATTTCGGAGTCACCTAGTGCAG | 8550 fluorescence intensity (a.u.)
23 | TGCGGCCCACCTTTGCTTCTTCGTTGACTTTCTTGCCGTCCGGAGTCACCTAGTGCAG | 26900 fluorescence intensity (a.u.)
